Results: PubChem BioAssay (NCI)
Compounds without any hit were thinned out: in the full panel of roughly 79,000, 15% have a hit. A number with no mark means an inactive call. Active and inactive are the calls of the source. Rule as the data show it: active = growth inhibition above about 70%; inactive = the rest. Where a SMILES comes first, the peptide text is derived from it. [ ]: non-standard residue; d: D form. Phe(4-Cl) = N[CH](Cc1ccc(Cl)cc1)C(=O)O; 3Pal = N[CH](Cc1cccnc1)C(=O)O

Experiments:
[1] = NCI Yeast Anticancer Drug Screen. Data for the rad50 strain (AID 155);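 also: 0% = growth of vehicle-only cultures of the same strain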; settings: S. cerevisiae rad50 strain growth inhibition, stronger effect = higher value
How it was run: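 Relative growth inhibition (compound vs vehicle) was measured in yeast with a defined repair-gene alteration.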

[2] = NCI Yeast Anticancer Drug Screen. Data for the mec2-1 strain (AID 157); settings: S. cerevisiae mec2-1 strain, stronger effect = higher value
How it was run: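 Yeast mec2-1 mutant treated with compound. Readout: growth inhibition vs vehicle controls.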

[3] = NCI Yeast Anticancer Drug Screen. Data for the sgs1 mgt1 strain (AID 161);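 also: 0% = growth of cultures given vehicle only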; settings: S. cerevisiae sgs1 mgt1 strain, stronger effect = higher value
How it was run: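 Mutant yeast exposed to compound; growth scored against vehicle-only wells.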

[4] = NCI Yeast Anticancer Drug Screen. Data for the cln2 rad14 strain (AID 165);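 also: 0% = growth equal to vehicle treated cultures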; settings: S. cerevisiae cln2 rad14 strain, stronger effect = higher value
How it was run: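 cln2 rad14 yeast strain; compound exposure; growth inhibition read vs vehicle controls.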

[5] = NCI Yeast Anticancer Drug Screen. Data for the bub3 strain (AID 167); settings: S. cerevisiae bub3 mutant strain, stronger effect = higher value
How it was run: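 Screening used yeast with an engineered genetic alteration affecting cell cycle control. Compound-exposed cultures were compared with vehicle cultures, and reduced growth was taken as inhibition.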

[6] = NCI Yeast Anticancer Drug Screen. Data for the mlh1 rad18 strain (AID 175); settings: S. cerevisiae mlh1 rad18 strain growth inhibition, stronger effect = higher value
How it was run: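 Yeast w/ defined DNA-repair lesions; compound exposure; growth vs vehicle controls → % inhibition.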

[7] = at 5.0 µM (retest, dose inferred, filed as 0.5)
[8] = at 50.0 µM (retest, dose inferred, filed as 5.0)

SMILES	growth inhibition [1, 7]	growth inhibition [1, 8]	growth inhibition ([1]; at 50.0 µM)	growth inhibition [2, 7]	growth inhibition [2, 8]	growth inhibition ([2]; at 50.0 µM)	growth inhibition [3, 7]	growth inhibition [3, 8]	growth inhibition ([3]; at 50.0 µM)	growth inhibition [4, 7]	growth inhibition [4, 8]	growth inhibition ([4]; at 50.0 µM)	growth inhibition [5, 7]	growth inhibition [5, 8]	growth inhibition ([5]; at 50.0 µM)	growth inhibition [6, 7]	growth inhibition [6, 8]	growth inhibition ([6]; at 50.0 µM)
CN(C)CC/C(=N\Nc1ccc(Cl)cc1Cl)c1ccccc1	90% (active)	99% (active)	99.5% (active)	79% (active)	100% (active)	99.5% (active)	97% (active)	100% (active)	99.5% (active)	95% (active)	99% (active)	99.2% (active)	96% (active)	100% (active)	99.5% (active)	96% (active)	100% (active)	99.2% (active)
Nc1ccc(C(=O)N/N=C\c2cccc3ccccc23)cc1	0%	-2%	61.8%	-3%	13%	60.6%	0%	0%	88.9% (active)	-4%	3%	34.4%	6%	22%	50.8%	-1%	21%	89.3% (active)
Oc1ccc(N=Nc2ccccc2)cc1	13%	97% (active)	98.5% (active)	5%	99% (active)	99.5% (active)	-6%	64%	99.3% (active)	-1%	98% (active)	98.1% (active)	4%	98% (active)	98.8% (active)	9%	98% (active)	99.2% (active)
CC(=NCC(=O)O)c1ccccc1	-12%	-6%	48.5%	-6%	-3%	-20.2%	-8%	-4%	-52.9%	2%	-6%	-4.8%	10%	13%	-22.1%	-4%	1%	-5.7%
CC(=O)NC(Cc1ccc(Cl)cc1)C(=O)NC(Cc1ccc(Cl)cc1)C(=O)NC(Cc1cccnc1)C(=O)NC(CO)C(=O)NC(Cc1ccc(O)cc1)C(=O)NC(CCCN=C(N)N)C(=O)NC(CC(C)C)C(=O)NC(CCCN=C(N)N)C(=O)N1CCCC1C(=O)NC(C)C(=O)O (configuration not stated) (Ac-[Phe(4-Cl)][Phe(4-Cl)][3Pal]SYRLRPA-OH; configuration not given here)	-20%	-8%	18.1%	-9%	-16%	17.9%	-14%	0%	5.15%	-18%	-7%	9.9%	-4%	8%	16.7%	29%	-22%	53.4%
Cc1c(Cl)cccc1NC(=O)/C(Cl)=C(\Cl)C(=O)O	-1%	33%	99.5% (active)	-1%	41%	99.8% (active)	1%	74% (active)	99.7% (active)	1%	3%	99.3% (active)	-3%	18%	99.7% (active)	-6%	39%	99.5% (active)
OCCc1ccc(-n2cnc3c(Nc4ccc(Cl)cc4)ncnc32)cc1	-3%	95% (active)	47.2%	-4%	95% (active)	43%	-4%	91% (active)	44.8%	-18%	94% (active)	17.8%	7%	96% (active)	83.8% (active)	3%	95% (active)	47%
COc1ccc2c(c1)Cc1cc(NC(=O)N(CCCl)N=O)ccc1-2	-2%	85% (active)	90.2% (active)	2%	88% (active)	55.9%	3%	77% (active)	89.2% (active)	-5%	49%	-0.85%	-11%	41%	22.9%	28%	94% (active)	95.6% (active)
N=C(N)SCc1ccc(Br)cc1	-13%	-17%	-2.75%	-29%	-23%	13.8%	-20%	-15%	-15.9%	-16%	-4%	27.6%	-18%	35%	16.9%	-29%	2%	19.9%
